CYP2C9 activ – increases human cytochrome P450 2C9 activity; P11712; recombinant CYP2C9, luciferin-H conversion, luminescence; hits give high values; factor 1 = untreated enzyme, 0 = blocked; 96,000 compounds, 1.4% hits; activation factor at 5 µM; AID 1024;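 active means activation factor of 2 or more for CYP2C9 at a 5 µM dose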
Target sequence (P11712 whole entry, looked up): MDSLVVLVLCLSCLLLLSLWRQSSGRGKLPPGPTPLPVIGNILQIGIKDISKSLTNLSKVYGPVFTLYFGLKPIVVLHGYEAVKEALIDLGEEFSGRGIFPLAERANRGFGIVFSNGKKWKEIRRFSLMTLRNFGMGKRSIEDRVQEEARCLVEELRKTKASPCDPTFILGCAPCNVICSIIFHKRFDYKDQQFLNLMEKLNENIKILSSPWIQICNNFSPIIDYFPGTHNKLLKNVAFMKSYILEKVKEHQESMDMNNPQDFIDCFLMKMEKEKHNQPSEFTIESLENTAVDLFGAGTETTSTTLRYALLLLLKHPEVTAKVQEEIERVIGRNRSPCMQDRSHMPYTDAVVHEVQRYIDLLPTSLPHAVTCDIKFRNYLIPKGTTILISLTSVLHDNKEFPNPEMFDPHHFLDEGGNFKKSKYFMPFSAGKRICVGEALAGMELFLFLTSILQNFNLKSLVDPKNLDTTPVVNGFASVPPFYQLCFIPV
PostGolgi ctrl – inhibits growth of the yeast control strain | efflux-deficient yeast background strain, growth absorbance A615, 16 h | inhibition, % at 10 µM | 98,000 compounds, 5% hits | AID 738
CYP2C9 inh – human CYP2C9 inhibition. inhibition, % at 5 µM. P11712. CYP2C9 Supersomes, luciferin-H conversion, luminescence. AID 777. 96,000 compounds, 20% hits;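 active means blocking of liver enzyme CYP2C9 beyond about 50% at 5 µM, limit read from the data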
CYP2C19 act – increases human CYP2C19 enzyme activity. 96,000 tested, under 10 active. activation factor at 5 µM. recombinant CYP2C19, luciferin-H EGE luminescence; hits give high values; 0 = fully inhibited enzyme, 1 = untreated enzyme. P33261;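 active means activation factor of at least 2 at 5 µM in the primary screen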
PostGolgi yeast – growth inhibition of a yeast mutant, post-Golgi transport screen. 98,000 compounds, 0.9% hits. AID 739. inhibition, % at 10 µM. post-Golgi transport phenotypic cell assay;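 further: yeast cells grown in 1536-well plates; yeast grown about 18 h at 30C before absorbance read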
CYP2C19 inh – human CYP2C19 inhibition. inhibition, % at 5 µM. AID 778. 96,000 compounds, 21% hits. CYP2C19 Supersomes, luciferin-H EGE luminescence, 30 min;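 active means CYP2C19 inhibition above a set limit at 5 µM in the primary screen, cut at about 50% in these data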
Of the large screens only hits and unclear results are named; the others gave an inactive call. The list is not random: actives were taken first. Their share in the collection is about 32%. Unless noted, no stated cut-off is given here; in the data, active means inhibition above about 30%; inactive means the rest.

Cc1cc(NS(=O)(=O)c2ccc(NC(=S)NC(=O)c3ccc(Cl)cc3Cl)cc2)no1	none
CCCN(CC(=O)Nc1c(C)cccc1CC)C(=O)SCC	CYP2C19 inh 60
COc1nnc(-c2ccc(N3CCOCC3)c(NC(C)=O)c2)c2ccccc12	none
Clc1ccc(OCc2nn3c(C4CCCCC4)nnc3s2)c(Cl)c1	PostGolgi ctrl 38.7
COc1ccc2c(c1)c(=O)oc1cc3oc(C)c(C)c3cc12	CYP2C19 inh 69.5
COC(=O)C1C(=O)c2c([nH]c(C(=O)OCCOC(C)C)c2C)CC1C (configuration not stated)	CYP2C9 inh 59
CC(=O)Nc1ccc(S(=O)(=O)N2CCN(c3ccc(C)c(Cl)c3)CC2)cc1	CYP2C9 inh 53.0
Cc1nn(S(=O)(=O)c2ccccc2)c(C)c1Sc1ccc([N+](=O)[O-])cc1	CYP2C19 inh 62
Brc1ccc(-c2nc3ncccn3c2Nc2ccc3c(c2)OCCO3)o1	CYP2C9 inh 58
S=c1[nH]nc(-c2ccc(Br)o2)n1Cc1ccccc1	CYP2C9 inh 60.4, CYP2C19 inh 60.9
O=C(CSCc1cccc(Br)c1)N1CCOCC1	CYP2C19 inh 71.2
CC(=O)NC1C(=O)Nc2c1cccc2C(F)(F)F (configuration not stated)	none
O=C(NC1CCCCC1)NC1(C(=O)NCCCN2CCOCC2)CCCCC1	none
COc1ccccc1C1NC(=O)NC(C)=C1C(=O)OC1CCCCC1 (configuration not stated)	none (no result: CYP2C9 activ, CYP2C9 inh, CYP2C19 act, CYP2C19 inh)
O=C(CC1(C(=O)O)CCCC1)N1CCOCC1	none
CC(C)C(=O)NS(=O)(=O)c1ccc(N)cc1	none
CC1CC(C)CN(CC(C)(C)NS(=O)(=O)c2ccc(Cl)cc2)C1 (configuration not stated)	CYP2C9 inh 56, PostGolgi yeast 60, CYP2C19 inh 76
CCc1ccc(/C=C2/SC(=S)N(CC(=O)Nc3nc4ccccc4s3)C2=O)cc1	CYP2C9 inh 53
COC(=O)c1cc(OC)c(OC)cc1NC(=O)c1cccnc1	none (no result: CYP2C9 activ, CYP2C9 inh, CYP2C19 act, CYP2C19 inh)
CCOC(=O)C(C#N)C(c1cccnc1)c1c(C)[nH][nH]c1=O (configuration not stated)	none
CC(C)CNC(=S)NC1CCCC1	none
COC(=O)C(CC(C)C)NC(=O)c1ccc([N+](=O)[O-])c(C)c1 (configuration not stated)	none
CCOC(=O)N1CCC(NC(=O)c2ccc(NC(=O)C3CCCO3)cc2)CC1 (configuration not stated)	none
CN(C)[C@H]1N(C(=O)c2ccc(Br)cc2)N=C2c3ccccc3S(=O)(=O)N21	CYP2C9 inh 57
Cc1nnc(C)c2c(C)n(Cc3ccc4c(c3)OCO4)c(C)c12	none
Cc1ccc(S(=O)(=O)[N-]c2nc3ccccc3nc2-n2cc[n+](CCC(C)C)c2)cc1	CYP2C9 inh 94.4, CYP2C19 inh 56.2
CNS(=O)(=O)c1cccc(C(=O)OCc2cc(Cl)cc3c2OCOC3)c1	CYP2C19 inh 78
COc1ccc(C(CC(=O)Nc2nccs2)n2cccc2)cc1 (configuration not stated)	none
CCn1c(SCC(=O)c2cccs2)nnc1-c1ccco1	CYP2C19 inh 76
COc1ccccc1NC1=NC(C)(C)N=C(N)N1	none
Cc1ccc(S(=O)(=O)N(C)CC(=O)Nc2ccncc2)cc1	CYP2C9 inh 63, CYP2C19 inh 100
O=C(Cn1cc2c(n1)CCCC2)NCc1cccc(Cl)c1	none
N#Cc1ccccc1CSc1nc(N2CCCCC2)nc(N2CCCCC2)n1	none
c1cn(CCCNc2ncnc3nc[nH]c23)cn1	none
CCOc1cc(C(=S)N2CCCCC2)ccc1OCC(=O)NCc1ccccc1	CYP2C9 inh 82.8, CYP2C19 inh 57.8
O=C(NCC1CCCO1)c1ccc2c(c1)C(=O)N(C1CCCCC1)C2=O (configuration not stated)	CYP2C9 inh 61
CC(C)(C)OC(=O)CN1C(=O)C(Sc2n[nH]c(-c3ccccc3)n2)CCc2ccccc21 (configuration not stated)	CYP2C9 inh 55.4, CYP2C19 inh 69.2
Cc1ccc(C(=O)Oc2ccccc2N2C(=O)C3CCCCC3C2=O)cc1 (configuration not stated)	none
C/C=C/Cn1c(SCCCc2ccccc2)nc2c1c(=O)[nH]c(=O)n2C	PostGolgi ctrl 41, CYP2C9 inh 77, CYP2C19 inh 58
COc1ccc(S(=O)(=O)N2CCN(c3ccc4nnc(-c5ccccc5)n4n3)CC2)cc1	CYP2C9 inh 87.2, CYP2C19 inh 76.0
CN1CCN(C(=O)c2cn(-c3ccccc3)nc2-c2cccnc2)CC1	none
COC(=O)c1ccccc1NC(=O)Cn1c(CCC(=O)O)ccc1-c1cccs1	CYP2C19 inh 53
Cc1nc2ccccc2n2c(-c3ccccc3)c3c(=O)n(C)c(=O)n(C)c3c12	PostGolgi ctrl 47
CC1(C)CC(C(=O)Nc2nccs2)CCO1 (configuration not stated)	none
Cc1onc(-c2c(Cl)cccc2Cl)c1C(=O)NCc1ccco1	CYP2C9 inh 80.9, CYP2C19 inh 89.3
CCCCNC(=O)c1onc(CSc2cc(C)cc(C)c2)c1C(=O)O	CYP2C9 inh 73
c1ccc(-c2ccc(-n3ccnc3)cc2)cc1	CYP2C9 inh 89.6, CYP2C19 inh 98.9
COC(=O)CCC/C=C1/SCC(NC(=O)c2ccccc2)C1=O (configuration not stated)	none
CCC(=O)c1ccc(OCC(O)CN2CCCCC2)cc1 (configuration not stated)	none
CC(=O)c1ccc(S(=O)(=O)N2CCCC2)cc1	CYP2C9 inh 59.7
COc1ccc(OC)c(/C=N/NC(=O)CCCC(=O)Nc2cccc(Br)c2)c1	CYP2C9 inh 75
Cn1nnnc1SCC(=O)N1c2ccccc2Sc2ccc(Cl)cc21	CYP2C19 inh 75
CCOc1ccc(C(=S)N2CCOCC2)cc1OCC	none
Cc1cccc(-n2ncc3c(NCCCn4ccnc4)ncnc32)c1	CYP2C9 inh 91, CYP2C19 inh 90
Cc1oc(-c2ccc3c(c2)OCCO3)cc1C(=O)NC(CCC(=O)O)C(=O)O (configuration not stated)	none
Cc1ccc(OCC(=O)n2cnnc2N)c(C)c1	none
COc1ccc(NC(=O)CN2c3cccc4cccc(c34)S2(=O)=O)c(OC)c1	CYP2C19 inh 91.2
O=C(O)CSc1nnc(CNc2ccc(Cl)cc2)n1Cc1ccccc1	none
CC(=O)N1CCc2cc(S(=O)(=O)NCCC(=O)NC3CCN(Cc4ccccc4)CC3)ccc21	none
Nc1cnn(C2CCCO2)c(=O)n1 (configuration not stated)	none (no result: CYP2C9 activ, CYP2C9 inh, CYP2C19 act, CYP2C19 inh)
CCCn1nnc(NC(=O)c2ccc(Br)cc2)n1	CYP2C19 inh 56
CC1=Nn2c(nnc2-c2ccc(F)cc2)SC1	none
COc1ccccc1Nc1nc(N)nc(CSCCO)n1	none
COCC(C)NC(=O)C1CC(c2cccc(Br)c2)=NO1 (configuration not stated)	CYP2C9 activ 2.1
